From PubChem BioAssay
PTHR1 ag: activates the human parathyroid hormone receptor PTHR1 | HEK293 GP2 PTHR1 cells, GloSensor cAMP luminescence, 1 h | Potency, µM (top dose mostly 115 µM), for inactives: at the highest dose activation, hits mostly activators | hit rate 0.075% among 410,000 | AID 743266; note: nearly all actives have a fitted effect of over 55% in size
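HEK-293-derived GP2 cells expressing PTHR1 and a GloSensor cAMP reporter, 3,000/well, plated overnight, given luciferin plus IBMX (each 0.5 mM as added) for 1 h at 37 °C, then compound for 1 h at 37 °C. Luminescence was read after 15 min at room temperature.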
GLP1R cytotox: cytotoxicity counter-screen for GLP-1 receptor inverse agonists; HEK293 cAMP-luciferase reporter cells, luminescence, 24 h; Potency, µM (doses to about 38.3 µM), without a hit: top-dose activity change, negative = inhibition, actives largely listed as inhibitors; hit rate 0.13% among 410,000; AID 624418;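 note: loss of luciferase light is scored as toxicity; % is set by controls: 0 for no effect and ±100 for the full control effect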
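To flag toxic compounds, the library was rerun on cells for 24 hr at 37 deg C and 5% CO2. Viability-linked luminescence was captured 12 min after adding luciferase detection reagent.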
GLP-1R inv ag: GLP-1 receptor (human) inverse agonism | hit rate 1.6% among 410,000 | HEK293 GLP-1R CRE-luciferase, luminescence, 24 h; GLP-1R form is constitutively active | Potency, µM (titrated, usually from 38.3 µM), for the others: at the top dose activity change, negative = inhibition, most hits filed as inhibitors; note: % is set by controls: 0 for no effect and ±100 for the full control effect; nearly all actives have a fitted effect of over 55% in size
Target sequence (P43220 whole entry, looked up): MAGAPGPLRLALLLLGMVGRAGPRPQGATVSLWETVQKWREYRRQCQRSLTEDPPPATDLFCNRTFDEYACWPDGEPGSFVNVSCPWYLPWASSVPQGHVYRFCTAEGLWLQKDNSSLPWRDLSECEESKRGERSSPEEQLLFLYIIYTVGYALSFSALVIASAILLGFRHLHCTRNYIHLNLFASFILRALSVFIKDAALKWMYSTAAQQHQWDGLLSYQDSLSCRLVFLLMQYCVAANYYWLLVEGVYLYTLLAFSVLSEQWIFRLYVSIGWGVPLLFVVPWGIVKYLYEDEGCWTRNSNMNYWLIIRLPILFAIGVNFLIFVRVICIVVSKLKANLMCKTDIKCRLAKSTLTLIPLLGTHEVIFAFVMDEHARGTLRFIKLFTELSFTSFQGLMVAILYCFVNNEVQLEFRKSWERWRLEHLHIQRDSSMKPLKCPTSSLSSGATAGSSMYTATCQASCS
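Luminescence readout: a drop in cAMP-driven luciferase signal flags inverse agonism at a constitutively active GLP-1R stably expressed in HEK293. Compound exposure lasted 24 hr at 37 deg C, 5% CO2.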
GLP1R ag: activates the human GLP-1 receptor; P43220; HEK293 GLP-1R CRE-luciferase, luminescence, 4-6 h; cells express a hypersensitive GLP-1R form; Potency, µM (top dose mostly 45.6 µM), for the others: at the top dose activation, usual class: activators; hit rate 0.007% among 380,000; AID 624172; note: % of control where 0% means no effect
* = called active by the depositor; i = inactive; ? = inconclusive; · = no result given; ! = not confirmed by another sample; [ ] = another dose, or the depositor's remark. A selection: hits, their analogues and other compounds. The true share with any hit is near 1.7%. Calls come from the whole dose curve; as a rule, active = well fitted curve in the direction sought with a large enough effect; inconclusive = small, poorly fitted or top-dose-only effect, or another doubt; inactive = no such curve, though single readings can be large; an effect the other way counts as inactive or inconclusive. Potency is the fitted concentration of half-maximal effect.

SMILES	PTHR1 ag	GLP1R cytotox	GLP-1R inv ag	GLP1R ag
O=C(O)CSc1cccc[n+]1[O-]	i	-2%	-5%	-12%
CC(NCc1cccc(OCc2ccccc2)c1)C(O)c1ccccc1 (centres undefined)	-22%	?	8.9µM*	22%
O=[N+]([O-])c1ccccc1Oc1ccc(C(F)(F)F)cn1	-6%	-3%	11%	16%
CCNC(=S)N/N=C1\CCCCc2ccccc21	i	4µM*	3.5µM*	8%
Cc1cccn2cc(CSc3nnc(Nc4ccc(C(C)C)cc4)s3)nc12	-17%	-11%	10µM*	5%
O=C(C1CN(C(=O)c2cc3cc(Cl)ccc3o2)c2ccccc2O1)N1CCCCC1 (centres undefined)	-42%	-31%	11µM*	-25%
CCOc1cc(CNCc2ccncc2)cc(Br)c1OCc1ccc(F)cc1	-27%	-13%	10µM*	10%
CCc1ccc(-n2c(N3CCN(c4ccc(F)cc4)CC3)nc3ccccc3c2=O)cc1	i	1%	11µM*	·
Cc1ccccc1CC1(CO)CCCN(Cc2ccn[nH]2)C1 (centres undefined)	i	-3%	?	6%
Cc1ccc(-c2ccc(/C=N/NC(=O)Cc3nnc(N)s3)o2)cc1Cl	-2%	-2%	?	2%
Cc1ccc2occ(CC(=O)Nc3c(C(=O)Nc4ccc(Cl)cc4)oc4ccccc34)c2c1	i	-8%	?	·
CC1(c2ccc(OC(F)F)cc2)NC(=O)N(CC(=O)Nc2ccc(F)cc2)C1=O (centres undefined)	-8%	-13%	?	17%
COc1ccc(C(=O)NCCC2=CCCCC2)cc1	-26%	-25%	?	-3%
Cc1ccc(NC(=O)c2cc(S(=O)(=O)NC3CCCCC3)ccc2F)cc1Cl	-10%	-32%	7.9µM*	·
CC(=O)c1cccc(Nc2c3c(nc4ccccc24)CCC3)c1	-3%	10%	?	12%
Cc1ccc(NCCCn2cnc(C(=O)Nc3ccc(C)c(C)c3)n2)cc1C	i	-7%	-29%	0%
Cc1nc2nncn2c(NCc2ccc(Cl)cc2)c1C	i	1%	-28%	·
Cc1cc(NC(=O)CCCSc2nc(-c3ccco3)cc(C(F)(F)F)n2)n(-c2ccccc2)n1	-18%[57.5 µM]	-18%	8.9µM*	2%
c1ccc(COc2cccc(CNn3cnnc3)c2)cc1	i	4%	3%	-4%
Cc1ccc(CN(Cc2ccco2)C(=O)c2oc3cc(Br)ccc3c2C)cc1	i	9%	?	·
CC(NCc1ccc(OCc2ccc(Cl)cc2)cc1)C(O)c1ccccc1 (centres undefined)	-31%	?	10µM*	9%
CCOC(=O)c1c(C)[nH]c(C)c1C(=O)CSc1nc2ccccc2c(=O)n1-c1ccc(CC)cc1	-11%	-12%	10µM*	9%
CC(NC(=O)c1cc(COc2ccc3ncccc3c2)on1)c1ccc(F)cc1 (centres undefined)	-48%	-7%	1.8µM*	10%
O=C(NC1CCCC1)C(c1ccc(F)cc1)N(C(=O)Cc1cccs1)c1ccc2c(c1)OCCO2 (centres undefined)	i	9%	0%	2%
CC(/C=N/NC(=O)c1ccncc1)=C\c1ccccc1	19%[57.5 µM]	-12%	5%	2%
SMILES	PTHR1 ag	GLP1R cytotox	GLP-1R inv ag	GLP1R ag
CCOc1cc(/C=C/C(=O)c2ccc3c(c2)OCCO3)ccc1OCC(=O)N(C)C	-46%	-25%	13µM*	5%
O=C(c1cc2sccc2n1Cc1ccc(F)cc1)N1CCN(c2nc3ccccc3s2)CC1	-23%[57.5 µM]	-25%	4.5µM*	-6%
Cc1c(C(=O)N2CCCCC2)oc2ccc(S(=O)(=O)N3CC(C)CC(C)C3)cc12 (centres undefined)	-84%[57.5 µM]	-17%	8.9µM*	1%
CC(C)CC(=O)NC(c1ccccc1Cl)c1c(O)ccc2ccccc12 (centres undefined)	i	-33%	8.9µM*	-5%
COc1cccc(NC(=O)Nc2ccncc2)c1	i	6%	-4%	2%
CN1C(=O)/C(=C/c2ccccc2OCc2cccc(F)c2)N(C)C1=S	-19%	-4%	5.6µM*	12%
COc1cc(/C=N/Nc2nc(Nc3ccc(C)cc3)nc(-n3nc(C)cc3C)n2)cc(OC)c1OC	i	4.5µM*	?	7%
CSc1ccc(NC(=O)NCCCN2CCC(Cc3ccccc3)CC2)cc1	i	?	7.9µM*	2%
COc1ccc(C=C2C(=O)OC(C)(C)OC2=O)cc1OC	0%	7%	22%	-14%
CC(C)c1ccccc1NC(=O)Nc1nc(C(N)Cc2ccc(C(F)(F)F)cc2)cs1 (centres undefined)	i	?	13µM*	-23%
CCCOc1cccc(NC(=O)c2c(-c3ccccc3)noc2C)c1	i	-5%	?	-4%
O=C(c1ccco1)N1CCN(C(=O)N2c3ccccc3Sc3ccccc32)CC1	i	3.2µM*	?	23%
CCOC(=O)c1sc(NC(=O)c2c(-c3ccccc3)c(-c3ccccc3)nn(C)c2=O)nc1C	i	-9%	-26%	·
CCOc1ccc(C(=O)Nc2ccc3nc(SCC(=O)N4CCOCC4)sc3c2)cc1	-11%	1%	4%	·
O=S(=O)(NC1c2cccc3cccc(c23)C1N1CCNCC1)c1ccccc1 (centres undefined)	i	-25%	10µM*	4%
CCOC(=O)c1[nH]c2c(c1Cc1ccccc1)C(=O)CC(c1ccc(C(C)(C)C)cc1)C2 (centres undefined)	i	0%	11µM*	·
CCN(CC)CC(O)Cn1c2ccccc2c2ccccc21 (centres undefined)	i	16%	?	18%
Cn1nnnc1SCCNCc1ccccc1OCc1ccccc1Cl	-20%	?	?	17%
CCc1ccccc1N1CSC2=C(C#N)C(c3cc(OC)c(OC)cc3OC)CC(=O)N2C1 (centres undefined)	1.6µM*	0%	3%	11%
CCCCCCCCCCCCCCCCn1cc[n+](CC(C)=O)c1	-21%	?	4.5µM*	-1%
CCc1c(C)sc2c1CCN(C(=O)Nc1cc(C)ccc1OC)C2c1ccc(F)cc1 (centres undefined)	-27%	2%	?	·
O=c1c2cnn(-c3ccccc3)c2nc(-c2cccs2)n1-c1cccc(Cl)c1	-36%	-5%	8.9µM*	5%
COCCN1CCC(CNCc2cn(-c3cc(C)ccc3C)nc2-c2ccccc2)C1 (centres undefined)	-19%	?	2.8µM*	-1%
Cc1nc2sccn2c(=O)c1S(=O)(=O)NCC1CCN(Cc2ccc(Cl)cc2)CC1	-8%	-2%	10µM*	13%
